Bioassay records from PubChem BioAssay.
The list is not random: actives were taken first. Their share in the collection is about 10%.
HPGD inh: qHTS Assay for Inhibitors of HPGD (15-Hydroxyprostaglandin Dehydrogenase); purified HPGD, NADH fluorescence kinetic, PGE2 substrate; 15-hydroxyprostaglandin dehydrogenase [NAD(+)] (Homo sapiens), P15428; 150,000 tested, 4.3% active; AID 894, 2007; Potency, µM, for the others: at the highest dose activity change, negative = inhibition, most hits filed as inhibitors; note: potency is the fitted concentration of half-maximal effect
Target sequence (P15428 whole entry, looked up): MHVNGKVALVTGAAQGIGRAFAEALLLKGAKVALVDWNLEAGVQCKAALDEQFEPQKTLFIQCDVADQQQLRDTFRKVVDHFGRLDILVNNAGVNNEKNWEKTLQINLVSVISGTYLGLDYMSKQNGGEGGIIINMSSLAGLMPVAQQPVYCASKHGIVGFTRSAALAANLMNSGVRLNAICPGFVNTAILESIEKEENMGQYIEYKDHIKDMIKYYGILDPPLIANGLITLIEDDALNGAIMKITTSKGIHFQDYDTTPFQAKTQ
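NADH formation kinetics: reaction with 30 uM PGE2 and 1 mM NAD+ (final), 20 nM enzyme, Tris-HCl pH 8 with Tween 20, after 15 min compound preincubation at room temperature. Fluorescence change, last versus first of five reads.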
ALDH1A1 inh: qHTS Assay for Inhibitors of Aldehyde Dehydrogenase 1 (ALDH1A1). Purified ALDH1A1, NADH fluorescence, propionaldehyde substrate. Aldehyde dehydrogenase 1A1 (Homo sapiens), P00352. Potency, µM (top dose mostly 75.3 µM), for inactives: at the highest dose activity, negative = inhibition, most hits filed as inhibitors. 220,000 tested, 7.3% active;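 note: potency is the fitted concentration of half-maximal effect; plate controls were no enzyme wells and a reference inhibitor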
Target sequence (P00352 whole entry, looked up): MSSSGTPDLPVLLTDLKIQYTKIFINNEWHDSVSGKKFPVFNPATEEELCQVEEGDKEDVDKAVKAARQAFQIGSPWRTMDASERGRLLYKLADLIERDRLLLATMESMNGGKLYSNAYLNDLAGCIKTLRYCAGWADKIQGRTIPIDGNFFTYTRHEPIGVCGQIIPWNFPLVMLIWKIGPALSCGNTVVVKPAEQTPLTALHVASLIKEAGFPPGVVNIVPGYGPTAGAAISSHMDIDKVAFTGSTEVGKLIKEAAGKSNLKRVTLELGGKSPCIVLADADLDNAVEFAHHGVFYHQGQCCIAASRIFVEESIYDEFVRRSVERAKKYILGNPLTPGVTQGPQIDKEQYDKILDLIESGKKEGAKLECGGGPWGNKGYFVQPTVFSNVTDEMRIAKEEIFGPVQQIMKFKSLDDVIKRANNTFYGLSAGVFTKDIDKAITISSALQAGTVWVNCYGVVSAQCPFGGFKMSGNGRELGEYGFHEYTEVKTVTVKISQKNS
PNC inhibitor: High Content Assay for Compounds that inhibit the Assembly of the Perinucleolar Compartment. PC3M PTB-GFP, PNC prevalence imaging, 16 h; stronger effect = lower value. activity change (PNC), negative = inhibition, % at 10 µM. 140,000 tested, 3.1% active. AID 2417, 2010;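 active = readout at or below -70, meaning at least 70% loss of cells showing the perinucleolar compartment, a nuclear body marking cancer cells; inconclusive = readout between -30 and a set limit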;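 note: plate controls were DMSO wells for no effect and camptothecin positive control wells for full effect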
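Read-out is percentage of cells bearing a perinucleolar compartment, from automated 20x imaging of fixed, Hoechst-stained PC3M PTB-GFP cells. Cells were seeded 4 h, then exposed 16 h to compound (23 nl of library stock) in duplicate plates.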
ALOX12 inhib: qHTS Assay for Inhibitors of 12-hLO (12-human lipoxygenase); purified 12-hLO, xylenol orange hydroperoxide absorbance; AID 1452, 2008; Potency, µM (titrated, usually from 57.1 µM), for inactives: top-dose activity change, negative = inhibition, hits mostly inhibitors; 150,000 tested, 0.12% active; Polyunsaturated fatty acid lipoxygenase ALOX12 (Homo sapiens), P18054; active = well fitted inhibition curve with a large enough effect; inconclusive = small, poorly fitted or top-dose-only effect; note: potency is the fitted concentration of half-maximal effect; nearly all actives have a fitted effect of over 55% in size
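150 nM 12hLO, 25 mM Hepes pH 7.0 + 0.01% Triton X-100; cpd preinc 15 min RT; 40 uM arachidonic acid, 30 min RT; Fe-XO 30 min; A573/A405 ratio as read-out.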
LMNA splice mod: qHTS Assay for Modulators of Lamin A Splicing | HeLa LMNA splicing GFP/RFP minigene ratio, 48 h | Potency, µM (doses to about 46.1 µM), without a hit: top-dose ratio change, negative = inhibition, hits mostly inhibitors | 200,000 tested, 0.01% active | AID 1487, 2009; active = well fitted inhibition curve with a large enough effect in the signal ratio, with a control signal flat, not every such curve was filed as active; inconclusive = small, poorly fitted or top-dose-only effect, or effect the other way, or a change in a side signal; the % refers to the signal ratio; note: potency is the fitted concentration of half-maximal effect
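S3 HeLa stable clones carrying a lamin A-EGFP splicing minigene plus DsRed2 were seeded at 600 cells/well in Opti-MEM with 2% FBS, pin-dosed and incubated 48 h at 37°C. Acumen cytometry (488 nm) gave the GFP/RFP total-intensity ratio.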
* marks the source's active call; other numbers are inactive results; ? = inconclusive; / = not tested or not shown; [ ] = dose if it differs, or a comment. Unless noted, calls come from the whole dose curve; as a rule, active = well fitted inhibition curve with a large enough effect (not every such curve was filed as active); inconclusive = small, poorly fitted or top-dose-only effect, or another doubt; inactive = no such curve, though single readings can be large or run the other way. Unless noted, % is set by controls: 0 for no effect and ±100 for the full control effect.

SMILES	HPGD inh	ALDH1A1 inh	PNC inhibitor	ALOX12 inhib	LMNA splice mod
Cc1cc(OCCCC(=O)N2CCCCC2)cc(C)c1Cl	7.94µM*	?	?	-2.9%	-3.5%
CNc1ncnc2c1ncn2[C@@H]1O[C@H](COP(=O)(O)O)[C@@H](O)[C@H]1O	/	2.7%	/	/	/
CCN(CC)C(=O)c1sc(N)c(C(=O)OC(C)C)c1C	20µM*	?	21.0	-2.1%	-9.3%
COc1cccc(-c2cc(NCc3cccs3)ncn2)c1	?	?	/	-0.6%	-3.7%
COc1ccccc1N1CCN(c2ccc(NC(=O)c3ccc(C)cc3)cc2C(=O)O)CC1	/	/	/	/	1.4%[46 µM]
CN(C)CCCSc1ccccc1NC(=O)/C=C\c1ccccc1	-11.8%	3.5%	/	-1.2%	/
Cc1ccc(N2CC(C(=O)N/N=C/c3cccc([N+](=O)[O-])c3)CC2=O)cc1 (configuration not stated)	-18.1%	-14.0%	-82.9*	0.9%	-8.9%
O=C(OCc1nnc(-c2ccccc2)o1)c1cc(=O)c2ccccc2o1	-9.3%	9.4%	?	-2.8%	-7.1%
Cc1ccc(S(=O)(=O)N2CCN(CC(=O)NC3CCCc4ccccc43)CC2)c(C)c1 (configuration not stated)	-7.5%	12.6µM*	13.0	-21.0%	?
CC1(C)OC(C(O)(c2cccc3c2oc2ccccc23)c2cccc3c2oc2ccccc23)C(C(O)(c2cccc3c2oc2ccccc23)c2cccc3c2oc2ccccc23)O1 (configuration not stated)	/	4.5%[13.5 µM]	/	/	/
CCC(Sc1nc2cc(OC)c(OC)cc2c(=O)n1Cc1ccc(Cl)cc1)C(=O)NCCOC (configuration not stated)	/	/	/	/	16.4%[46 µM]
Cc1ccc(-c2nn(C)c(=O)c3ccccc23)cc1S(=O)(=O)N1CCOCC1	14.1µM*	1.4%	-7.1	6.5%	3.0%
CCn1c(-c2cccc(Br)c2)n[nH]c1=S	-19.7%	?	5.8	-1.1%	1.2%
Cc1ccc(S(=O)(=O)CC(=O)c2cc(C)c(O)c(C)c2)cc1	/	1.78µM*	/	/	-7.9%[46 µM]
COc1cc2[nH]c(=S)n(Cc3ccco3)c(=O)c2cc1OC	-12.3%	0.794µM*	-11.2	-1.3%	-4.5%
COc1ccc(-n2nc(C(=O)NCc3ccco3)c3ccccc3c2=O)cc1	?	?	-83.9*	7.7%	6.5%
Cc1cccc(N2CCN(C(=O)Cc3c(C(=O)O)c(C)cn3C)CC2)c1C	/	/	/	/	-1.2%[46 µM]
S=C(Cc1cccnc1)N1CCOCC1	22.4µM*	12.6µM*	-14.4	-0.8%	0.6%
O=C(CCCSc1nc(-c2ccco2)cc(C(F)(F)F)n1)NCC1CCCO1 (configuration not stated)	7.94µM*	?	21.1	6.0%	-11.5%
CCN(CC)S(=O)(=O)c1nnc(NC(=O)c2ccc(Br)cc2)s1	/	/	/	/	8.6%[46 µM]
C[C@H]1CCCC2(CC[N+](C)(CCC[N+](C)(C)C)CC2)C1 (some centres not stated)	-6.1%	3.8%[13.5 µM]	/	1.3%[11.4 µM]	/
CCOC(=O)CSC1=C(C#N)C(=O)NC(c2ccc(OC)cc2)S1 (configuration not stated)	-15.8%	20µM*	10.7	?	2.3%
O=C1N=C(O)CN1/N=C\c1ccc(-c2ccc([N+](=O)[O-])cc2)o1	-24.0%	-0.6%	/	-6.0%	?
Cc1cccc(C(=O)NC(=S)NNC(=O)c2ccccc2Cl)c1	-3.2%	22.4µM*	32.5	0.3%	?
c1ccc2c(NC3CC3)nc(-c3ccoc3)nc2c1	/	-1.6%	/	/	?
SMILES	HPGD inh	ALDH1A1 inh	PNC inhibitor	ALOX12 inhib	LMNA splice mod
Cc1ccccc1OCC(=O)Nc1ccc(-c2nc3ccccc3o2)cc1	/	/	/	/	27.3%[46 µM]
O=C1N/C(=C/c2ccc(N3CCOCC3)o2)C(=O)N1c1ccccc1	?	7.08µM*	?	-10.9%	?
COc1ccc2[nH]cc(CCNc3cc(-c4c(C)noc4C)ncn3)c2c1	/	?	/	/	-13.3%
Cn1c(N)c(C(=O)NCc2ccccc2)sc1=S	?	20µM*	-6.0	-3.0%	3.6%
Cc1cc(C)c(-c2cc([C@H](C)O/N=C\[C@@H](C)[C@H](OCc3ccccc3)C(C)C)on2)c(C)c1	/	8.8%[13.5 µM]	/	/	/
CCCCN(c1ccccc1)S(=O)(=O)c1cc2c3c(c1)C(C)C(=O)N3CCC2 (configuration not stated)	/	/	/	/	19.8%[46 µM]
Cc1nn(-c2ccccc2)c(Cl)c1/C=N/NC(=O)CNC(=O)c1ccccc1Cl	-11.2%	7.08µM*	74.6	-2.1%	-10.8%
CCc1ccc(OCC(=O)NCC(c2ccc(OC)cc2)N2CCOCC2)cc1 (configuration not stated)	/	/	/	/	10.8%[46 µM]
O=C1Oc2ccccc2C(=O)/C1=C/N1CCN(c2ccccc2F)CC1	/	17.8µM*	/	/	-23.4%[46 µM]
CCN1C(=O)c2ccc(C(=O)NCc3ccccc3)cc2C1=O	-18.5%	4.47µM*	-2.1	1.2%	20.1%
COc1ccc2c(c1)sc(=N)n2C	/	20µM*	/	/	/
O=C(CC(=O)c1ccccc1)Nc1cc(C(F)(F)F)ccc1Cl	-7.7%	?	-21.0	-2.7%	-14.7%
Clc1cccc(Cl)c1CSc1nnc(CN2CCOCC2)n1-c1ccccc1	-5.9%	-7.4%	12.3	3.6%	-8.7%
CC[C@]1(O)C[C@@H]2CN(CCc3c([nH]c4ccccc34)[C@](C(=O)OC)(c3cc4c(cc3OC)N(C=O)[C@H]3[C@@](O)(C(=O)OC)[C@H](C(=O)OC)[C@@]5(CC)C=CCN6CC[C@]43[C@H]65)C2)C1	-17.8%	-8.1%	/	-1.7%	/
CCC1CN2CCC1CC2[C@@H](NC(=S)Nc1cc(C(F)(F)F)cc(C(F)(F)F)c1)c1cccc2ccc(OC)cc12 (some centres not stated)	-9.4%	0.5%	/	/	/
COc1ccc(-c2cc(-c3cc(C)ccc3O)[nH]n2)cc1	/	0.9%	/	/	?
CCOc1ccc2nc(SCC(=O)c3ccccc3)sc2c1	-7.2%	4.8%	?	2.6%	?
COc1ccccc1NC(=S)NC(=O)CCCOc1ccc(Cl)cc1Cl	-18.3%	11.2µM*	39.8	?	10.3%
CNC(=O)/C(C#N)=c1\s/c(=C/C(=O)OC)c(=O)n1-c1ccccc1	-6.2%	-5.5%	78.1	1.4%	8.4%[0.0737 µM]
COC(=O)c1ccc(OCC2c3cc(OC)c(OC)cc3CCN2C(=O)Cc2ccc(OC)cc2)cc1 (configuration not stated)	/	/	/	/	-12.5%[46 µM]
O=C(CCCN1C(=O)/C(=C/c2cccs2)SC1=S)Nc1ccccn1	/	-17.9%	/	/	/
COc1ccccc1OCC(=O)n1cc(C(=O)c2cc(Cl)cc(Cl)c2O)cn1	17.8µM*	-1.1%	?	5.9%	4.5%
Cc1ccc(C(=O)CSc2nnc(-c3ccccc3)n2-c2ccccc2)o1	-14.5%	-2.0%	42.8	-1.1%	-2.6%
COc1cccc(N2CCN(c3ncnc4c3[nH]c3ccc(F)cc34)CC2C)c1 (configuration not stated)	-17.3%	-5.9%	68.8	-6.8%	?
Cn1c(=O)c2c(nc(CN3CCCCC3)n2CCc2ccccc2)n(C)c1=O	-4.4%	?	-17.8	0.0%	1.0%
